Source: PubChem BioAssay (NCATS)
The source made the active and inactive calls. The call rests on the fitted dose curve; in most records, active means well fitted activation curve with a large enough effect; inconclusive means small, poorly fitted or top-dose-only effect; inactive means flat fitted curve, though single readings scatter.

experiment: Confirmation and Secondary Assay for Modulators of Hemoglobin Beta Chain Splicing at IVS2 654 locus (AID 910); settings: HeLa EGFP-654 splicing reporter, GFP fluorescence, 48 h; series mostly up to 46.1 µM; activation (splicing correction): at the top concentration;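 further: per-well total GFP intensity by laser scanning cytometry after 2-day treatment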
Procedure, shortened: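 HeLa cells stably carrying EGFP interrupted by mutant beta-globin IVS2-654 intron (CMV-driven) were treated with compound for 2 days at 37C; corrected splicing was scored as total peak GFP intensity per well (488 nm excitation, 500-520 nm emission).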
Further: % of control where 0% means no effect.

Row | SMILES | activation (splicing correction) | outcome
1 | CC(Cc1ccc(O)c(O)c1)(NN)C(=O)O (stereo unspecified) | 2.15% [at 38.3 µM] (inactive) | –
2 | C[C@@]12C(=O)OC(=O)[C@@]1(C)C1CCC2O1 | -1.36% [at 38.3 µM] (inactive) | –
3 | COc1ccc(C(C)=O)c(O)c1 | -2.28% (inactive) | –
4 | c1coc(CNc2ncnc3nc[nH]c23)c1 | 11.8% (inactive) | –
5 | Cc1cc(O)c2c(c1)C(=O)c1cccc(O)c1C2=O | 1.74% [at 38.3 µM] (inactive) | –
6 | CCCCCCCCCCCC(CC1OC(=O)C1CCCCCC)OC(=O)C(CC(C)C)NC=O (stereo unspecified) | -7.87% (inactive) | –
7 | Oc1cc2c(cc1O)C1c3ccc(O)c(O)c3OCC1(O)C2 (stereo unspecified) | 0.0779% (inactive) | –
8 | OCC(O)C(O)C(O)CO (stereo unspecified) | – | inactive
9 | Cc1ccc(O)c(C(CCN(C(C)C)C(C)C)c2ccccc2)c1 (stereo unspecified) | 2.45% [at 38.3 µM] (inactive) | –
10 | O=c1c(O)c(-c2ccc(O)c(O)c2)oc2cc(O)ccc12 | 8.14% [at 38.3 µM] (inactive) | –
11 | CCC(C(=O)O)C1CCC(C)C(C(C)C(O)C(C)C(=O)C(CC)C2OC3(C=CC(O)[C@@]4(CC[C@](C)(C5CC[C@@](O)(CC)C(C)O5)O4)O3)C(C)CC2C)O1 (stereo partly specified) | 0.0212% (inactive) | –

experiment: Confirmation and Secondary Assay for Modulators of Hemoglobin Beta Chain Splicing at IVS2 705 locus (AID 930); settings: HeLa EGFP-705 splicing reporter, GFP fluorescence, 48 h; series mostly up to 46.1 µM; activation: at the top concentration;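 further: HeLa cells stably expressing the EGFP-705 splicing reporter; GFP fluorescence per well restored by corrected splicing of the IVS2-705 intron in EGFP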
Procedure, shortened: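 Secondary splice-site specificity test uses HeLa expressing CMV-driven EGFP interrupted by IVS2-705; cells were treated 2 days at 37C with 500 nM antisense PNA as positive control.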

Row | SMILES | activation | outcome
12 | CC(Cc1ccc(O)c(O)c1)(NN)C(=O)O (stereo unspecified) | -0.0854% [at 38.3 µM] (inactive) | –
13 | C[C@@]12C(=O)OC(=O)[C@@]1(C)C1CCC2O1 | -0.595% [at 38.3 µM] (inactive) | –
14 | COc1ccc(C(C)=O)c(O)c1 | -2.3% (inactive) | –
15 | c1coc(CNc2ncnc3nc[nH]c23)c1 | 3.18% (inactive) | –
16 | Cc1cc(O)c2c(c1)C(=O)c1cccc(O)c1C2=O | 1.49% [at 38.3 µM] (inactive) | –
17 | CCCCCCCCCCCC(CC1OC(=O)C1CCCCCC)OC(=O)C(CC(C)C)NC=O (stereo unspecified) | 1.24% (inactive) | –
18 | Oc1cc2c(cc1O)C1c3ccc(O)c(O)c3OCC1(O)C2 (stereo unspecified) | 2.03% (inactive) | –
19 | OCC(O)C(O)C(O)CO (stereo unspecified) | – | inactive
20 | Cc1ccc(O)c(C(CCN(C(C)C)C(C)C)c2ccccc2)c1 (stereo unspecified) | 0.377% [at 38.3 µM] (inactive) | –
21 | CCC(C(=O)O)C1CCC(C)C(C(C)C(O)C(C)C(=O)C(CC)C2OC3(C=CC(O)[C@@]4(CC[C@](C)(C5CC[C@@](O)(CC)C(C)O5)O4)O3)C(C)CC2C)O1 (stereo partly specified) | -0.502% (inactive) | –
